# Laboratory results: PubChem BioAssay AID1159506 (National Center for Advancing Translational Sciences (NCATS), 2015)
# Whole data set: some 59,000 sequences, median the read-out near -0.00055, cut for the lowest 2% near -2. Many of the other results were omitted from the sample, so the lowest values are more common in it than they were.
# Experiment: Identification of proteins required for the processing of the EWS-FLI1 nascent transcript;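 also: robust z of luciferase light less the median z of siRNAs with the same seed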
# Conditions: TC32 Ewing sarcoma NR0B1-luc vs CMV-luc (EWS-FLI1 target promoter against control promoter), 48 h; screened at 20 nM (by protocol)
# Outline: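 Readout: OneGlo luminescence, 48 h post-transfection, TC32-NR0B1-luc vs TC32-CMV-luc in parallel. siRNA 20 nM final, RNAiMax lipid, 600 cells/well; z-score-MAD transformed, then seed-adjusted.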
row,Sequence,seed-corrected z-score
1,AAUCGUACACUCUCCGUAG against CHST2,-1.01
2,UAAGACUCAAAGUUCCCAG against LOC642502,-0.393
3,UGAUGUAAAAUCAAAGGUU against KRT6C,0.491
4,UUCAUUAAGAAGCACCUGG against NDFIP2,0.91
5,AUAGCAGUCAACAUCGUAG against TMED3,-2.8
6,UUCGUUACAGAACUGACCG against YEATS2,-0.228
7,UUCCUCAAAACUGCAGACU against LOC729451,-0.00746
8,UUCUUGAACUGUCUAAACC against CERKL,0.919
9,UGAUCUGUGACUGCUCUUC against AP2M1,-2.2
10,UUGGUAUCGAUUUUCUACC against ATRN,-0.607
11,UCCCGUAAAACAGAGACAC against OR2C3,-0.66
12,UCACCUUGAAGCUAUAACC against ERCC3,0.757
13,UACAAGCCCAGUUGAGAUC against DSTNP4,-0.547
14,AAAUGUACACCAUAUAAGC against ELOVL6,-2.75
15,UAAUCUAUUGAUAUGCUGG against SLC25A32,0.699
16,AAUGAUUGCACUAAUCUUC against IK,-3.4
17,CAGCCAUCUAGGAUGAGCC against RPL10P8,-0.668
18,GUUACAUACCUUUUUCUCU against GTF2H2B,0.209
19,UCACUUACAAAGCUCAGAG against LUZP1,-1.94
20,UUGAAUUUAAGAGAAAGGA against NPR3,0.283
21,UCAGCUCGGAUUUCACGGC against SHISA7,0.404

row,Sequence,seed-corrected z-score
1,UGAGUAAACAGCCUCAGUC against CMIP,-0.223
2,UCCGCAGUUCCUUAAGUGG against LOC401589,0.0579
3,UGUCUAACAAAUGUGGAGC against ZNF548,0.841
4,UUCCAUGUAAAACAAUUUC against PDE4D,0.777
5,UUAUGGGCUCUGAUGACCG against DIP2C,0.0672
6,UAAGUUUAUAGUUGGGAAC against RPS25P6,-0.0501
7,CUUCAUAGUGGUGUCCACG against MUC3B,-0.292
8,UCCAGUUGCACUUCUGUCC against CGREF1,-3.65
9,UCUAGAUCAUGAAUGCUCC against ZNF25,1.08
10,AGCUUUAUUCAGUCAGUGC against GPBAR1,-0.579
11,UUUAUUACAAUCCAAAAGU against HCST,0.824
12,AUCCCGACAAUCACCUUCC against DPAGT1,-0.101
13,UUUGAUCUCAUCGGUGCCC against PIAS1,-0.0672
14,AACACUUACGCAGUUCUUG against MTCP1,0.193
15,AGUAGUCACACUGUUGUGC against NXNL2,-4.17
16,UCUCUUGAGAGCGCGGUUG against RGS8,1.31
17,UGAGGUUAAAGUGAGUAGC against VIT,-0.117
18,UUGGUUGUCAUGAUCAGUG against PAPD7,0.333
19,UAAAUAGCAGCAUCUACUC against PPM1E,0.41
20,UAAGAUAUUUGUCCAACAG against YWHAB,0.25
21,AAGAGAAUCAAAAUAGUGG against GPR63,-0.548

row,Sequence,seed-corrected z-score
1,AUCUUGAUAGGGACCUUGG against PRAP1,0.654
2,UAAUGUCUAAGGAAGAUUU against ZBTB8A,0.693
3,UUCGGUUCAAGUUUAGCAG against TM9SF2,-0.205
4,AUAAAUGAUACGGGUGCUC against TPI1,-0.201
5,UAGGUUGCAUCAUAGAGGG against CFL1,-2.11
6,ACAAUAAUUAAGACAUUGC against OR4K1,0.433
7,UAGGUAAGGACGGAAACGC against ZPBP2,0.591
8,UCAUGAUCUGCGAAGUUGG against CCDC75P1,-2.24
9,AUCUGCAUAAUCCUUGUUG against COG2,-2.77
10,UUCUUGUUCACUCUAAUUU against NFIC,0.384
11,UAGGGUUGGACUUUUUGUC against CYB5R3,0.597
12,UGUAGCUGAAGAAUAUUCC against ZBTB24,-2.4
13,UUGGUGGUCAUUAAGGUUG against PQLC3,-0.378
14,UUGAAGACCACGUACAUGG against SLC35D3,-0.373
15,AAAUCCUCCAAACAUGUGC against ZNRF2,-0.0777
16,UUUCAUUCGGUGAAAGUCC against MTFR1L,-0.547
17,AUAACGAUGCUUUAUGUGG against ABHD1,-0.139
18,UGCGUUUUCAGCUGGUUAC against MYNN,-3.83
19,UGGGAUCUAACUCCUUAGC against IFT172,-2.76
20,UUUAAUGUCCCAGUCCUCG against TMEM160,0.858
21,UACGAUAUUGUUGCUACAG against SLIT2,-0.0537

row,Sequence,seed-corrected z-score
1,UUAAUAAGACUUCAAGAUG against MYOCD,0.454
2,UUGGAAAGCAGUGUCUCUG against KRTAP8-1,-0.147
3,AUCGUGCUCGCUUGGAUCC against LOC729083,-0.203
4,UUUGACGAAAUGGGAAUCC against OMD,-0.258
5,UCCACGAAUAGCAAGUUGC against H2AFZ,0.129
6,AUCAAUGACAUAAUCGCUG against SHANK3,-0.601
7,AUAGUUGCGGAUGAAGUCU against KAZN,-3.51
8,UUUGCCUAGACUAUGCUUG against PPARGC1B,-1.6
9,UCAGGUGCAAUCUGACUCU against PPP1R1C,-2.4
10,UAACCUGCUCAAAAGAAUG against ACSL6,0.714
11,UUUCCAUAGGAGACGAUGC against CTSG,0.0794
12,UUUGGAAUCAUCCAGGAAA against C8orf82,0.192
13,AUACGUGAUACUUCCCUCC against MS4A13,-1.19
14,UACAUAGAAGGUGUUGGGC against CD81,0.0377
15,AGUCAUUUAAACUUGAUCC against TMSB4X,0.898
16,UUCCAGGAUACUUUAAUCC against PON1,-0.178
17,UUUAUUCCCAAAGGCUCUG against PTGER1,-0.569
18,UUUAUCAUUAGGGCUAGGG against DHRS4L1,0.864
19,UAAGUUGCACUUUCCAUUC against ZNF266,-3.46
20,UUCCUAGAAACCCAGACUG against SPATA31E1,-3.97
21,AAAGUUUUCCCUUAUGAUG against MYADML2,0.381
